An excerpt weighted towards active compounds, which were near 3.8% of everything screened.
Cardio protect – modulators protecting cardiomyocytes from myocardial damage; protection from H2O2 cell death, % at 20 µM; 360,000 tested, 0.63% active; H9c2 cardiomyocytes, H2O2 injury protection, ATPLite, 2 h;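 active = compounds giving at least 50% protection of heart cells from peroxide-induced death in the single-dose screen, raw or plate-pattern-corrected value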
Mot1-301 SUMO – inhibitors of SUMOylation pathway: yeast Mot1-301 growth rescue; 320,000 tested, 1% active; S. cerevisiae Mot1-301 growth rescue, ATP luminescence, 38.5C; percent above DMSO median, 100 means doubled; growth rescue, % at 18.8 µM;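 active = every valid replicate shows activation above 250% relative to neutral control wells; inactive = the rest, any valid replicate at or below 250%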
aDG glyco act – increases alpha dystroglycan glycosylation | activation, % at 10 µM | Pro5-aDG cells, alpha-DG glycosylation AlphaScreen (IIH6); 0% Pro5, 100% B10-LARGE cell signal | 360,000 tested, 0.22% active;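 active = activation of at least 8% versus controls, or a plate z-score of at least 8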;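 also: Pro5 are CHO cells carrying HIG-tagged alpha-DG that lacks glycosylation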
FAS TE block – FAS thioesterase (human) inhibition | P49327 | recombinant FAS-TE, OMFH fluorogenic substrate, fluorescence endpoint | inhibition, % at 15 µM | 360,000 tested, 0.67% active | AID 602261;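 active = compounds whose normalised, plate-corrected inhibition of enzyme fluorescence in the single-dose primary screen is 50% or more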
MPTP inh – inhibitors of mitochondrial permeability transition pore; isolated mouse mitochondria, Ca2+ swelling absorbance, 30 min; inhibition, % at 10 µM; 360,000 tested, 1.4% active;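 active = inhibition of 50% or more, scaled per plate between neutral and stimulator controls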
Yeast superoxide – caloric restriction mimetics inhibiting age-related superoxide in yeast | S. cerevisiae aged cells, superoxide DHE fluorescence; stronger effect = lower value | superoxide response (% of plate mean), % at 10 µM | 330,000 tested, 0.18% active;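 active = superoxide response under a set limit, about three screen SD below normal, cut at about 65% in these data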;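 also: yeast aged for seven days with compound at 30 °C before DHE staining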
Each line names hits and unclear results; the compound was inactive in the other large screens; ! = a repeat was not active.

Cc1cc(C)n(-c2nc3ccccc3nc2N2CCN(S(=O)(=O)c3ccc4ccccc4c3)CC2)n1	FAS TE block 67
COc1ccc(NC(=S)N(Cc2cccnc2)Cc2cc3cc(OC)c(OC)cc3[nH]c2=O)cc1	Cardio protect 66
c1ccc2c(c1)CCCN2c1nc2ccccc2n2cnnc12	Cardio protect 54
C[C@@H]1CN([C@@H](C)CO)C(=O)c2cc(Br)cnc2O[C@H]1CN(C)C(=O)Cc1cccnc1	none (no result: Mot1-301 SUMO, Yeast superoxide)
COc1ccc(NC(=O)/C(C#N)=C/c2c(C)nn(-c3ccc(F)cc3)c2Cl)cc1Cl	none
COc1ccc(/C=N/NC(=O)c2cccc(C(=O)N/N=C/c3ccc(OC)cc3)n2)cc1	Mot1-301 SUMO 306
CCOC(=O)Cc1csc(SCC(=O)N2CCN(c3ccccc3)CC2)n1	none
CCOC(=O)C1(C)CCN1C(=O)CSc1ccccc1 (configuration not stated)	none (no result: Mot1-301 SUMO, Yeast superoxide)
Cc1ccc2cc(CN(C(=O)c3ccncc3)C(C)C)c(=O)[nH]c2c1	Mot1-301 SUMO 306
C[C@@H]1CCCCO[C@H](CN(C)C(=O)Nc2ccc(C(F)(F)F)cc2)[C@@H](C)CN([C@H](C)CO)C(=O)c2cc(NC(=O)c3ccncc3)ccc2O1	none (no result: Mot1-301 SUMO, Yeast superoxide)
COc1ccc(C(O)(CCN2CCCCC2)C2CCCCC2)cc1 (configuration not stated)	none
CC(C)(C)OC(=O)C[C@H]1C/C=C\C[C@H](CC(=O)N[C@H](CO)Cc2ccccc2)C(=O)N[C@@H](Cc2ccccc2)COC1=O	none
O=S(=O)(Nc1ccccc1Br)c1cccc2cccnc12	none (no result: Mot1-301 SUMO, Yeast superoxide)
CCOC(=O)C(C)NC(=O)CCc1nnc2ccc(N3CCC(C)CC3)nn12 (configuration not stated)	none
CN(C)c1ccc(-c2csc(C(C)(O)c3ccccc3)n2)cc1 (configuration not stated)	none (no result: Mot1-301 SUMO, Yeast superoxide)
FC(F)(F)c1ccccc1Cc1c(-c2cccc(Cl)c2)nc2c3ccccc3ccn12	none (no result: Cardio protect, Mot1-301 SUMO, Yeast superoxide)
O=C1NC(c2ccc(Cl)c([N+](=O)[O-])c2)Nc2ccccc21 (configuration not stated)	Cardio protect 55
COc1ccc(S(=O)(=O)NCCc2cn3nc(C)c(C)nc3n2)cc1C	none
O=S(=O)(NCCOc1ccccc1F)c1ccc(Cl)cc1F	none
COc1ccc(CC2NCCC3=CC(=O)CCC32)cc1O (configuration not stated)	none
CCc1nc2c(OCC3COc4ccccc4O3)cccn2c1N(C)C(=O)c1cccs1 (configuration not stated)	none (no result: Mot1-301 SUMO, Yeast superoxide)
COc1ccc(NC(=O)Nc2cccc3c2O[C@H](CN(C)C(=O)Nc2ccccc2)[C@@H](C)CN([C@H](C)CO)C3=O)cc1	none
O=c1c(O)c(-c2cccs2)oc2ccc(Cl)cc12	Cardio protect 74
COc1ccc(-c2nnc(S/C(=C/c3ccc(Cl)cc3)C(=O)O)o2)cc1	Mot1-301 SUMO 679
O=C(Cn1[nH]c(=O)c2ccccc2c1=O)OCC(=O)N(Cc1ccccc1)Cc1ccccc1	Cardio protect 106
CCCS(=O)(=O)NC(=O)C1(C)CCCN(C(=O)c2cc(-c3ccccc3)cs2)C1 (configuration not stated)	none (no result: Mot1-301 SUMO, Yeast superoxide)
CC(C)(C)c1nn(-c2ccccc2)c2[nH]c(=O)c(CNCc3ccco3)cc12	Cardio protect 79
O=c1[nH]c2cccc(F)c2n2cccc12	Cardio protect 51
CCOc1ccc2ccccc2c1C(=O)N[C@@H]1C(=O)N2[C@@H]1SC(C)(C)[C@@H]2C(=O)O	Cardio protect 78!
CC(=O)Nc1cccc(-c2cc(NC(C)=O)c3ncc(-c4cccc(C(C)=O)c4)n3c2)c1	Cardio protect 59 (no result: Mot1-301 SUMO, Yeast superoxide)
CCOC(=O)c1c(C)[nH]c(C)c1C(=O)COC(=O)/C=C/c1ccco1	none
COc1ccc(Cl)cc1NC(=O)CN(C)C(=O)Cn1[nH]c(=O)c2ccccc2c1=O	Cardio protect 84
COc1ccc(NC(=O)c2cc3c(=O)n(C)c4ccccc4c3n2C)cc1OC	Cardio protect 50
CCC(C)Sc1cccc(-c2nc3ccc(C)cn3c2NC2CCCCC2)c1 (configuration not stated)	Mot1-301 SUMO 341
CCOC(=O)c1ccc(-c2ccc(/C=C(\C#N)C(=O)NCC3CCCO3)o2)cc1 (configuration not stated)	Cardio protect 52
Oc1c(Br)cc(Br)cc1C=NCc1ccc(F)cc1	Cardio protect 60
C#CCOCCOCCOCCNc1nc(N2CCN(C(=O)CCCCCCCCCCNC(=O)Cn3cc(C[C@@H](C)O)nn3)CC2)nc(N2CCN(C(=O)CCCCCCCCCCNC(=O)Cn3cc(C[C@@H](C)O)nn3)CC2)n1	Cardio protect 80
Cc1cc(C)n(-c2ccc3cccc(NS(C)(=O)=O)c3n2)n1	Cardio protect 88

Screening results: PubChem, several laboratories
